About 2,200 (0.71%) of roughly 310,000 compounds showed an effect of 50% or more. The effect is printed as a negative number. The list comes from a sample in which strong results are over-represented; it also holds similar structures and randomly drawn compounds.
molecular target: human ether-à-go-go-related gene (hERG) potassium channel (human, UniProt Q12809); experiment: primary screen, population patch clamp on CHO cells stably expressing hERG; higher = less effect of the substance
Sequence (Q12809 whole entry, looked up): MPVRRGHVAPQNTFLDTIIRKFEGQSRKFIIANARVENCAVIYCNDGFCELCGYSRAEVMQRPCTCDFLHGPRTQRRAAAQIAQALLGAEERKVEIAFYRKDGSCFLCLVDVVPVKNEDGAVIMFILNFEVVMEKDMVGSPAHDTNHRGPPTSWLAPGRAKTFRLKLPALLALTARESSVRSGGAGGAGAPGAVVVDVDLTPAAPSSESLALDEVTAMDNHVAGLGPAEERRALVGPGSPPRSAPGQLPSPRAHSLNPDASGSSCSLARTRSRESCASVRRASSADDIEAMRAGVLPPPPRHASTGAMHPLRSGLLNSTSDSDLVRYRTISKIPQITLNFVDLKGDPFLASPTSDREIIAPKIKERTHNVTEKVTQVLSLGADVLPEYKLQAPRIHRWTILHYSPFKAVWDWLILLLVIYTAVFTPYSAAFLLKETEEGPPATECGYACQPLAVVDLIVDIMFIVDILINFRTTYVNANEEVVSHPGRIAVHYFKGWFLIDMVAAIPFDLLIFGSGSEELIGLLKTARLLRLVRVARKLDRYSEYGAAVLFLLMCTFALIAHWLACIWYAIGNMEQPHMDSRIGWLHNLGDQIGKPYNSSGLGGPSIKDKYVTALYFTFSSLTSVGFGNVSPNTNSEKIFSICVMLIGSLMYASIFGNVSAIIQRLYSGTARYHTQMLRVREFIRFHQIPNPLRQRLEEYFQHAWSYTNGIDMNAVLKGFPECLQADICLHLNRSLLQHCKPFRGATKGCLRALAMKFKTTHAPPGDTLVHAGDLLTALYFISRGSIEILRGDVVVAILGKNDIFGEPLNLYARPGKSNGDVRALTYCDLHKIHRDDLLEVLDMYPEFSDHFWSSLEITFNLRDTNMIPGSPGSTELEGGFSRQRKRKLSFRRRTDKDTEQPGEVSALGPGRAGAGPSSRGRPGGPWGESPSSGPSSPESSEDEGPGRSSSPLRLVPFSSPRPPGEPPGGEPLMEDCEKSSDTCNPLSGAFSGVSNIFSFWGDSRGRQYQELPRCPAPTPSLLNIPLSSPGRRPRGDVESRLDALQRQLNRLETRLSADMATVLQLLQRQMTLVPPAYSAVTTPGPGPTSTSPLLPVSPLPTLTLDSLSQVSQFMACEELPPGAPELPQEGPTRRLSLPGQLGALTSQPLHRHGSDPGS

Row | Compound | hERG current change (%, negative = inhibition) at 1uM
1 | COc1ccccc1OCC(=O)Nc1ccccc1C(=O)N1CCCC1 | 5.81%
2 | CCCc1[nH]n(-c2ccc(F)cc2)c(=O)c1C=Nc1cccc(F)c1 | 16.9%
3 | COc1ccc(F)cc1C(=O)C1CCCN(Cc2ccc(O)cc2)C1 (stereo not shown) | -25.1%
4 | COc1ccccc1CNC(=O)C1CCN(S(=O)(=O)c2ccc3c(c2)OCCCO3)CC1 | -1.02%
5 | Cn1cccc1C(=O)NC1CCCCC1 | 5.24%
6 | COc1ccc(CCNC(=O)Nc2ccc(F)cc2F)cc1OC | 15.8%
7 | COc1cccc(NC(=O)CCNC(=O)C2CCN(S(=O)(=O)c3ccc(F)cc3)CC2)c1 | 14.9%
8 | CC1(C)Oc2ccc3ccc(=O)oc3c2C(N2CCCCC2)C1O (stereo not shown) | 0.376%
9 | COc1ccc(C(=O)N2CCN(c3ccccc3Cl)CC2)cc1S(=O)(=O)NC1CC1 | 7.63%
10 | CCCCCCCCCCOC(=O)Cn1c(COc2ccccc2)[n+](C)c2ccccc21.[Cl-] | -46.5%
11 | CCCNC(=O)CN(Cc1ccccc1F)S(=O)(=O)c1ccc(C)cc1 | 5.85%
12 | O=C(NCCCN1CCOCC1)/C(=C/c1ccc(F)cc1)NC(=O)c1ccccc1 | -46.5%
13 | CC(C)(C)c1ccc(C(=O)C2CCCN(C3CCC3)C2)cc1 (stereo not shown) | 10.7%
14 | Cc1ccc(S(=O)(=O)N2CCN(C(=O)c3cc(S(=O)(=O)N(C)C)ccc3N3CCCC3)CC2)cc1 | 13.1%
15 | CC(C)(C)C1CCC(OC(=O)CN2CCCCC2)CC1 (stereo not shown) | 2.3%
16 | Cc1ccc(C(=O)N/C(=C\c2ccc(F)cc2)C(=O)NCCCn2ccnc2)cc1 | -85.1%
17 | O=C(Nc1ccccc1N1CCCC1)c1ccc([N+](=O)[O-])o1 | 1.03%
18 | CSc1ccc(/C=C2\CCn3c2nc2cc(C(=O)O)ccc2c3=O)cc1 | 15.6%
19 | Cc1ccc(C)c2[nH]c(=O)c(CN(CCN3CCCC3)C(=O)Nc3cccc(Cl)c3)cc12 | -35.6%
20 | Cc1nc([N+](=O)[O-])cn1CC(=O)Nc1ccc(Cl)cc1 | 14.3%
21 | Cc1ccc(-c2cc(-c3ccc(C)cc3)[n+](-c3ccccc3)c(-c3ccc(C)cc3)c2)cc1.[O-][Cl+3]([O-])([O-])[O-] | -77.3%
22 | COc1ccc(NC(=O)CN2CCC(C)CC2)cc1 | -0.0667%

Row | Compound | hERG current change (%, negative = inhibition) at 1uM
23 | Cc1ccc(-c2csc3nc(C(C)C)oc(=O)c23)c(C)c1 | 13.5%
24 | NS(=O)(=O)c1ccc(NCCCn2ccnc2)c([N+](=O)[O-])c1 | 12%
25 | COc1ccccc1C(=O)Nc1ccnn1C1CCN(CCC(C)c2ccc(C)o2)CC1 (stereo not shown) | -88.2%
26 | NC(=O)c1ccc(NC(=O)c2cc(S(=O)(=O)N3CCCCC3)ccc2N2CCOCC2)cc1 | 13.4%
27 | COc1ccccc1CCNC(=O)C1CCN(c2nnc(C)c3c(C)n(-c4ccc(C)cc4)nc23)CC1 | 14.7%
28 | CCOC(=O)c1c(NC(=S)Nc2ccc(F)cc2)sc2c1CCC2 | -21.8%
29 | Cc1cc(N2CCN(S(=O)(=O)c3ccccc3)CC2)c2ccccc2n1 | -78.6%
30 | Cc1ccc(S(=O)(=O)NCc2ccc(C(=O)NCCCN3CCN(C)CC3)cc2)cc1 | 13.4%
31 | C=CCc1cccc2cc(C(=O)Nc3ccc(F)cc3)c(=O)oc12 | 6.28%
32 | COC(=O)C1(C)Cc2cc(OC(C)=O)c(OC(C)=O)cc2N1 (stereo not shown) | 11.7%
33 | CC(C)c1csc(CN2CCC(N3CCC(C(=O)NCC4CCCO4)CC3)CC2)n1 (stereo not shown) | 9.96%
34 | COc1ccc(-c2cc3ccccc3n2CC(O)CN2CCC(C)CC2)cc1.O=C(O)C(=O)O (stereo not shown) | -49.8%
35 | Cc1ccc(-c2nc(Nc3cccc(C)c3)sc2CC(=O)O)cc1 | 9.35%
36 | COc1ccc2c(c1)c(C(=O)O)c(C)n2CC(C)C | -2.31%
37 | COc1ccc(C(=O)CN2CCN(S(=O)(=O)c3cccc([N+](=O)[O-])c3)CC2)cc1 | -64.3%
38 | COC(C(=O)Nc1ccc(S(=O)(=O)Nc2ccc(C)c(C)c2)cc1)c1ccccc1 (stereo not shown) | 1.3%
39 | S=C(Nc1ccc(Cl)cc1Cl)Nc1ccccc1Oc1ccccc1 | 12.4%
40 | Cc1ccccc1NC(=O)CN1CCN(Cc2ccccc2)CC1 | 1.75%
41 | O=C(NC1CCN(Cc2ccccc2)CC1)C1CCCN(c2nnc(-n3cccc3)s2)C1 (stereo not shown) | -65.2%
42 | Cc1[nH]c(C)c(S(=O)(=O)NCCc2ccc(S(N)(=O)=O)cc2)c1C(=O)N1CCCC1 | 12.3%
43 | C=CCOc1ccccc1CN1CCC(Cc2ccccc2)CC1 | -51.6%
44 | COC(=O)Oc1ccc(/C=N/NC(=O)CN(c2ccccc2Cl)S(C)(=O)=O)cc1OC | 9.16%

Row | Compound | hERG current change (%, negative = inhibition) at 1uM
45 | C=CCNC(=O)C1CCN(c2cc(C)nc(-c3ccccc3)n2)CC1 | -12.2%
46 | Cc1ccc(NCc2nnc(SCC(=O)NCc3ccco3)n2CC2CCCO2)cc1Cl (stereo not shown) | -5.15%
47 | O=C(CN1CCN(Cc2ccc3c(c2)OCO3)CC1)NCC(F)(F)F | 11.2%
48 | CCCCSc1nnc(-c2cc(Br)ccc2N)c(=O)[nH]1 | 0.939%
49 | COc1ccc(-c2cc(-c3ccc(C)cc3)nc(SCc3nnc(-c4ccccc4)o3)c2C#N)cc1OC | 8.98%
50 | Cc1ccc(OCCCC(=O)Nc2ccc(S(N)(=O)=O)cc2)cc1 | 9.66%
51 | Cc1cc2n(n1)SC(Nc1cc(Cl)ccc1Cl)N2 (stereo not shown) | 7.4%
52 | CCN(CC)CCNS(=O)(=O)c1ccc2[nH]cc(C(=O)O)c(=O)c2c1 | 10.9%
53 | Cc1ccc(C(=O)Nc2nc3ccccc3n2CCN2CCCC2)cc1 | -19.5%
54 | Cc1cccc(C(=O)NCC2CCN(C(=O)c3cccc(C)c3)CC2)c1 | -2.21%
55 | COc1ccccc1-n1c(O)c(/C=C2\C=Nc3ccccc32)c(=O)[nH]c1=O | 11.9%
56 | CCOC(=O)c1c(-c2ccc(C)cc2C)csc1NC(=O)CSc1nnnn1C | -3.8%
57 | c1ccc(CC(Nc2ccccn2)c2ccccc2)cc1 (stereo not shown) | -10.6%
58 | CC(C)C(=O)NC(NC(=S)Nc1ccc(S(N)(=O)=O)cc1)C(Cl)(Cl)Cl (stereo not shown) | 12.7%
59 | Nc1nc2ccc(-c3nc4ccccc4o3)cc2s1 | 11.2%
60 | Cc1ccc(-c2cc(-c3ccccc3)cc(-c3ccccc3)[n+]2-c2ccc(C(=O)O)cc2)cc1.[O-][Cl+3]([O-])([O-])[O-] | 7.88%
61 | C/C(=N\NC(=O)CNC(=O)C(c1ccccc1)c1ccccc1)c1ccc(C(C)(C)C)cc1 | 2.98%
62 | CCCCC(C(=O)O)C(C)CC(=O)Nc1cccc(C(=O)O)c1 (stereo not shown) | 3.02%
63 | CCCCCCn1cc(C(=O)O)c(=O)c2ccccc21 | -84.4%
64 | CCN1CCC(N2CCN(c3ccc(F)cc3)CC2)CC1 | 10.6%
65 | CCOC(=O)C1(Cc2ccc(Cl)cc2)CCN(Cc2ccon2)CC1 | 5.86%
66 | Cc1ccc(NC(=O)CSc2nnc(-c3cccnc3)n2-c2ccc(C)cc2)cc1 | 2.22%

Row | Compound | hERG current change (%, negative = inhibition) at 1uM
67 | CC(C)c1ccc(NC(=O)c2ccc(NC3=NC4CS(=O)(=O)CC4S3)cc2)cc1 (stereo not shown) | -0.0656%
68 | CCc1ccccc1NC(=O)CN1CCN(C(=O)c2cccc(-n3cnnn3)c2)CC1 | -5.51%
69 | N=c1c(S(=O)(=O)c2ccc(Cl)cc2)cc2c(=O)n3ccccc3nc2n1Cc1cccnc1 | 7.26%
70 | CC1CCC(C(C)C)C(OC(=O)Cn2c(-c3ccc(Br)cc3)[n+](C)c3ccccc32)C1.[Cl-] (stereo not shown) | -60.7%
71 | CCOC(=O)N1CCC(N2CCCC(C(=O)c3cc(F)ccc3OC)C2)CC1 (stereo not shown) | -52.2%
72 | COc1cccc2sc(N(CCCN(C)C)C(=O)COc3ccc(Cl)cc3)nc12.Cl | -68.9%
73 | O=C1c2ccccc2C(=O)N1OCc1ccc(Cl)cc1 | 8.72%
74 | O=C(CN1CCC(O)(c2ccc(F)cc2)CC1)NCc1ccc(F)cc1 | -0.396%
75 | CC(C)(C)C(=O)N1CCN(c2ccnc3cc(Cl)ccc23)CC1 | -55.8%
76 | Cc1ccc2nc(N3CCN(C(=O)c4ccco4)CC3)sc2c1 | -7.42%
77 | Cc1ccc(OCc2cc(C(=O)NCC(C)(C)N3CCOCC3)no2)cc1C | 4.83%
78 | CCOc1ccc(NS(=O)(=O)c2ccc3c(c2)N(C(C)=O)CCO3)cc1 | 17%
79 | Cc1ccc(C(=O)N/C(=C/c2ccc(-c3cccc([N+](=O)[O-])c3)o2)C(=O)NCCCN(C)C)cc1 | -73.3%
80 | O=C(NCCS(=O)(=O)N1CCN(c2ccccc2F)CC1)C1CC(=O)N(c2ccccc2)C1 (stereo not shown) | 11.6%
81 | COc1ccc(C(=O)C2CCCN(Cc3cccc(C)n3)C2)c(OC)c1 (stereo not shown) | -58.3%
82 | O=C(O)/C=C\C(=O)O.c1ccc(Sc2ccccc2CN2CCCC2)cc1 | -11.3%
83 | COC(=O)c1[nH]c2ccc(Cl)cc2c1NC(=O)CN1CCC(C(N)=O)CC1 | 10.6%
84 | COc1ccccc1Nc1c2ccccc2nc2ccccc12 | -18.4%
85 | CC(NS(=O)(=O)c1cccc(S(=O)(=O)c2ccccc2)c1)C(=O)O (stereo not shown) | 7.71%
86 | Cc1cccc(Cn2c(=O)n(CCCC(=O)NCc3ccco3)c(=O)c3ccccc32)c1 | -4.67%
87 | COc1ccccc1N1CCN(CCCCOc2ccc(F)cc2)CC1.Cl | -71.5%
88 | CN1CCN(C(=O)/C(=C/c2ccc(F)cc2)c2ccsc2)CC1.Cl | -52.8%

— article PMC4336329 (PLoS ONE, 2015)
